Test results: PubChem BioAssay (NCATS)
Records with an inconclusive call do not appear. Entries that show only a call come without a potency. The source made the active and inactive calls. Calls come from the whole dose curve; as a rule, active = well fitted curve in the direction sought with a large enough effect; inconclusive = small, poorly fitted or top-dose-only effect, or another doubt; inactive = no such curve, though single readings can be large; an effect the other way counts as inactive or inconclusive.

How the values were obtained:
[1] = biological target: Arylsulfatase A (Homo sapiens) (UniProt P15289); assay: qHTS screen for enhancers of Arylsulfatase A (ASA1): LOPAC Validation Assay (AID 720538); conditions: ASA enzyme activity, LOPAC qHTS enhancer assay; series mostly up to 57.5 µM; note: potency is the fitted concentration of half-maximal effect
How it was run: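 First, ASA-I179S fibroblasts from an MLD patient adhered for 6 hrs. Next, compounds were added for 48h. Then pNCS substrate (0.5mM final) with lysis buffer reacted 14h at room temperature before NaOH stop and fluorescence measurement.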

[2] = qHTS for compounds that reverse cellular toxicity of Amyloid beta (A-beta) peptide in yeast: LOPAC Validation Assay (AID 720559); conditions: yeast expressing A-beta; series mostly up to 46.1 µM
How it was run: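 Activity is expressed relative to DMSO and an equimolar ferric chloride/clioquinol mix. Compounds were pinned into medium with A-beta-expressing yeast, grown 48 hr at 30 C, then read by absorbance at 600 nm.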

[3] = qHTS for Activators of Parkin Expression: LOPAC Validation Assay (FLuc Reporter) (AID 720573); conditions: Cell line, PRKN promoter firefly luciferase reporter, vehicle wells = 0, positive control = 100%; series mostly up to 46.1 µM
How it was run: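 A neuronal cell line harbouring FLuc and NLuc reporters behind the Parkin promoter was exposed to compounds for 24 h. Firefly luciferase signal, measured after 10 min with detection reagent, was scaled to DMSO and positive-control wells.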

[4] = qHTS for Activators of Parkin Expression: LOPAC Validation Assay (NLuc Reporter) (AID 720572); conditions: Parkin promoter NanoLuc reporter cells, luminescence; series mostly up to 46.1 µM
How it was run: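 Neuronal line stably carrying a FLuc/NLuc coincidence reporter under the Parkin promoter, seeded 24 h, then dosed in 7-point series for 24 h at 37 C. NLuc luminescence read after FLuc; normalized to DMSO and positive control (100%).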

Sequence of Arylsulfatase A (Homo sapiens) (P15289 whole entry, looked up): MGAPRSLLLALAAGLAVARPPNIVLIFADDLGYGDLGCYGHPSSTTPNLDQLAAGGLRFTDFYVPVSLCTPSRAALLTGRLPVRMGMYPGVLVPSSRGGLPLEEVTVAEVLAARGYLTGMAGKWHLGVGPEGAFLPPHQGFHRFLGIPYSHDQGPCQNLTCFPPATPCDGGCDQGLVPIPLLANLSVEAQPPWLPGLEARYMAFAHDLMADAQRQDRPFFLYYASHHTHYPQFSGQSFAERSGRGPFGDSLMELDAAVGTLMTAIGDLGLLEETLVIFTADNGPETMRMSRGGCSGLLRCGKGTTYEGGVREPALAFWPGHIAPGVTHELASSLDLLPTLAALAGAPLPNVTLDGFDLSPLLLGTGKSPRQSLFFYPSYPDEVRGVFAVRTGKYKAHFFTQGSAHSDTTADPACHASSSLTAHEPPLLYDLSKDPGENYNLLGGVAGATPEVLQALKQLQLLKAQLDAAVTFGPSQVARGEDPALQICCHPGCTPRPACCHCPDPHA

Structure (SMILES) | Potency [1] | outcome [2] | outcome [3] | Potency [4]
O=[N+]([O-])c1cc(O)c(O)c([N+](=O)[O-])c1 | 19 µM (active) | inactive | inactive | –
Nc1ccc(CCN2CCN(c3cccc(C(F)(F)F)c3)CC2)cc1 | inactive | inactive | inactive | –
CC(C)[C@@]1(NC(=O)[C@@H]2C[C@@H]3c4cccc5[nH]cc(c45)C[C@H]3N(C)C2)O[C@@]2(O)[C@@H]3CCCN3C(=O)[C@H](Cc3ccccc3)N2C1=O | inactive | inactive | inactive | inactive
C[C@H](Cc1ccc2c(c1)OC(C(=O)O)(C(=O)O)O2)NC[C@H](O)c1cccc(Cl)c1 | inactive | inactive | inactive | –
N[C@@]1(C(=O)O)CC[C@@H](C(=O)O)C1 | inactive | inactive | inactive | inactive
c1ccc2c(N3CCNCC3)cccc2c1 | inactive | inactive | inactive | –
NC(N)=Nc1ccc2[nH]c3c(c2c1)C[C@@]1(O)[C@H]2Cc4ccc(O)c5c4[C@@]1(CCN2CC1CC1)[C@H]3O5 | inactive | inactive | inactive | –
CC(C)(C)c1o[nH]c(=O)c1CC(N)C(=O)O (stereo unspecified) | inactive | inactive | inactive | –
O=C1CC[C@@]2(O)C3Cc4ccc(O)c5c4C2(CCN3CC2CC2)[C@H]1O5 (stereo partly specified) | 0.426 µM (active) | inactive | inactive | –
CC(N)Cc1c[nH]c2ccc(O)cc12 (stereo unspecified) | 9.53 µM (active) | inactive | inactive | inactive
CC(=O)OCC1=C(C(=O)O)N2C(=O)[C@@H](NC(=O)CCC[C@@H](N)C(=O)O)[C@H]2SC1 | inactive | inactive | inactive | inactive
CCCN1CCc2cccc3c2[C@H]1Cc1ccc(O)c(O)c1-3 | inactive | inactive | inactive | inactive
